# This is a sample that favours compounds with a hit; in the whole collection about 1.9% have one here.
# Ba/F3 V617F tox: loss of viability in JAK2V617F-driven Ba/F3 cells; Ba/F3 EpoR-JAK2V617F viability, ATP luminescence; inhibition, % at 5.6 µM; 1.1% of 220,000 active; AID 1446;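 active = inhibition above the campaign mean plus 3 SD over all tested compounds, cut at about 24% in these data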;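 note: cytokine-independent growth of Ba/F3 cells driven by EpoR plus mutant JAK2; 0% = DMSO-treated cells and 100% = JAK inhibitor I control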
# BaF3 tox: parental Ba/F3 viability inhibition as JAK2V617F counter-screen. CellTiter-Glo ATP luminescence. 1.1% of 220,000 active. AID 1486. inhibition, % at 5.6 µM;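 active = inhibition above a per-campaign cutoff, the mean inhibition of all tested compounds plus 3 SD, cut at about 27% in these data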;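 note: 0% = DMSO wells and 100% = JAK Inhibitor I control wells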
# KLF5 inh: inhibitors of KLF5 expression; DLD-1 KLF5 promoter-luciferase reporter, luminescence; inhibition, % at 5 µM; 0.23% of 290,000 active;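 active = inhibition above a per-plate limit of that plate's mean compound inhibition plus 3 SD, cut at about 60% in these data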;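 note: 0% = DMSO wells and 100% = LY294002 at 200 µM; higher means less KLF5 promoter-driven luciferase light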
# IEC-6 cytotox: counter-screen for KLF5 inhibitors: cytotoxicity in IEC-6 cells. inhibition, % at 5 µM. 0.78% of 290,000 active. AID 1825. IEC-6 cytotoxicity, luminescence viability;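 note: 0% = plate median of test compound wells and 100% = cytotoxic reference compound wells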
# APP transl inh: APP translation inhibition | SH-SY5Y APP 5'UTR-luciferase reporter, luminescence | inhibition, % at 2 µM | 0.82% of 190,000 active | AID 1285;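 active = inhibition above a set limit, derived from the sample mean plus 3 SD, cut at about 45% in these data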
# IEC-6 tox confirm: IEC-6 cytotoxicity, confirmation assay; shares compounds with IEC-6 cytotox; IEC-6 rat intestinal epithelial viability, luminescence; inhibition, % at 5 µM; 63% of 1,900 active; AID 1907;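 note: 0% = vehicle and 100% = reference cytotoxic drug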
# * = called active by the depositor; · = not tested or not shown. Cut-off read from the data, not from the text of the source, unless noted: active = inhibition above about 22%; inactive = the rest.
SMILES,Ba/F3 V617F tox,BaF3 tox,KLF5 inh,IEC-6 cytotox,APP transl inh,IEC-6 tox confirm
CCCCCOc1ccc(Br)cc1/C(C)=N/NC1=NCCN1,78*,73*,38,83*,94*,60*
COc1ccc(NS(=O)(=O)c2ccc(Oc3ncccn3)cc2)cc1,3,5,2,4,17,·
CC1CCCCN1C(=O)c1cccc(NC(=O)c2ccccc2)c1 (centres undefined),-3,-1,-14,4,-9,·
COc1cnc(-c2cccc(C(F)(F)F)c2)[nH]c1=O,-2,5,-9,-6,-5,·
O=c1c(Cl)c(Cl)cnn1Cc1nnc(-c2ccccc2Br)o1,16,-1,-11,30*,94*,22
COc1ccc(-n2ncc(N(C)n3cccc3)c(Cl)c2=O)cc1,1,2,-158,-2,-133,·
COc1c(C(C)C)cc(NC(C)=O)cc1C(C)C,-1,3,-27,-4,6,·
COc1ccc(S(=O)(=O)Nc2cc(SCC(=O)O)c(O)c3ccccc23)cc1,·,·,-81,20,·,·
COCc1cc(=O)[nH]c(Nc2nc3ccc(C)cc3o2)n1,1,7,-58,26*,15,36*
CCOc1ccc(N=Cc2c(C)[nH]n(-c3nc4ccccc4[nH]3)c2=O)cc1,28*,34*,-23,30*,5,53*
O=C(Nc1ccc(Cl)cn1)c1cccc(F)c1,18,18,-56,23*,-54,33*
CN1/C(=C/c2cccc[n+]2C)Sc2ccccc21,·,·,-5,16,·,·
C/C(=N\NC(=O)CN1CCCCC1)c1ccccc1O,·,·,-10,42*,·,19
O=C1C(=O)N(CCS(=O)(=O)c2ccccc2)c2ccc(Cl)cc21,·,·,-15,40*,·,4
Cc1ccc(N2CC(C(=O)OCC(=O)c3ccc([N+](=O)[O-])cc3)CC2=O)cc1 (centres undefined),·,·,-19,-1,·,·
CCOc1ccccc1NC(=O)c1cccc(NC(=O)c2ccco2)c1,82*,68*,45,55*,91*,52*
O=[N+]([O-])c1ccc(N/N=C/c2ccc(O)c(O)c2O)c(S(=O)(=O)N2CCOCC2)c1,0,9,1,-10,-29,·
Cc1ccc(OCCn2cc(C(=S)N3CCCC3)c3ccccc32)cc1C,3,3,24,70*,-1,44*
CC(Nc1ncnc2sccc12)c1ccccc1 (centres undefined),·,·,-8,29*,·,27*
COc1cccc(-n2nc(C#N)c(Cl)cc2=O)c1,8,-10,12,28*,91*,29*
C=CCc1cccc(/C=N/NC(=O)c2ccccc2OC)c1O,-1,4,-13,41*,8,19
CCCN1C2CCCC1CC(NC(=O)C1CCCCC1)C2 (centres undefined),-3,-1,-34,2,-27,·
Cn1c(Cn2cnc3ccccc32)nnc1SCc1ccccc1,-1,1,-8,-4,-2,·
CC1CCc2c(C(=O)Nc3cccc(-c4nn[nH]n4)c3)csc2C1 (centres undefined),·,·,-32,42*,·,-5
COC(=O)c1cccc(NC(=O)Cc2coc3cc(OC)ccc23)c1,-2,2,-9,-4,-15,·
SMILES,Ba/F3 V617F tox,BaF3 tox,KLF5 inh,IEC-6 cytotox,APP transl inh,IEC-6 tox confirm
CCCCNc1ncnc2c1cnn2-c1ccc(Cl)cc1,4,9,-113,19,34,·
COc1cc(C2c3cc4c(cc3C(OC3OC5COC(c6cccs6)OC5C(O)C3O)C3COC(=O)C23)OCO4)cc(OC)c1O (centres undefined),98*,102*,41,93*,·,74*
COC1=C(N)C(=O)c2nc(-c3nc(C(=O)O)c(C)c(-c4ccc(OC)c(OC)c4O)c3N)ccc2C1=O,86*,71*,-10,45*,95*,101*
O=C(O)c1ccc(N2C(=O)CC(N3C(=O)/C(=C/c4ccc(Cl)cc4)SC3=S)C2=O)cc1 (centres undefined),1,-1,-1,1,·,·
COc1cccc(NC(=O)CSc2nc3ccccc3nc2N2CCCC2)c1,·,·,-8,9,·,·
CCOc1ccc(S(=O)(=O)N2CCN=C2c2ccccc2)cc1,·,·,23,26*,·,23*
Cc1cc(OCCSc2nnc(-c3cccs3)n2C)ccc1Cl,0,8,-27,-4,-10,·
Cc1c(C(=O)NCc2cccnc2)oc2ccc(S(=O)(=O)N3CCCC(C)C3)cc12 (centres undefined),4,9,15,4,-3,·
CC(C)c1ccc(O)c(NC(=S)NC(=O)c2cccnc2)c1,3,4,18,34*,12,-3
CCOc1ccc(Nc2c3ccccc3nc3ccccc23)cc1,76*,68*,40,72*,·,44*
CCc1ccc(S(=O)(=O)Nc2cc3c(cc2C)n(C)c(=O)n3C)cc1,·,·,40,48*,·,40*
O=C(N/N=C/c1ccco1)c1cc(-c2ccncc2)nc2ccccc12,·,·,43,31*,·,-1
CCOc1ccc(NC(=O)C2CC(=O)N(c3cc(C)cc(C)c3)C2)cc1 (centres undefined),-2,2,-53,-1,-6,·
COc1ccc(C(=O)c2ccc(OC)c(N)c2)cc1N,81*,81*,38,76*,91*,61*
COc1ccc(NS(=O)(=O)c2cc(OC)ccc2NC(=O)c2cc(C)oc2C)cc1,62*,66*,33,45*,54*,30*
O=C(Nc1ccc(Oc2ccccc2)nc1)C1CCCCN1Cc1ccco1 (centres undefined),·,·,50,60*,·,39*
COc1cccc(N2CC(O)=C(c3nc4ccccc4c(=O)[nH]3)C2=N)c1,78*,81*,48,51*,93*,64*
CC(C)Oc1ccc(-c2cc(C(=O)NCCN3CCOCC3)c3ccccc3n2)cc1,-1,4,-42,5,-22,·
Cc1ccc(-n2ncc3c2CC(C)(C)CC3NC(=O)c2ccc[n+]([O-])c2)cc1 (centres undefined),·,·,0,8,·,·
Cc1cccc(C)c1NC(=O)C1(N2C(=O)CC2c2ccccc2)CCCCC1 (centres undefined),-4,6,6,-2,16,·
COc1cc(C(=S)N2CCN(c3cccc(Cl)c3)CC2)ccc1O,3,9,9,28*,6,14
COc1ccc(C(=O)N/N=C/c2ccccc2OC(=O)c2ccccc2)cc1,·,·,-64,94*,·,12
O=C1CC(c2ccccc2)CC(O)=C1C=NCc1ccccc1Cl (centres undefined),43*,29*,51,31*,61*,30*
Cc1cc(C)c(NC(=O)COC(=O)c2cc([N+](=O)[O-])ccc2N2CCOCC2)c(C)c1,·,·,-10,4,·,·
COc1cccc(NC(=O)c2nc(SC)ncc2Cl)c1,·,·,-12,10,·,·
COc1ccc(C(NC(C)=O)c2cc(Cl)c3cccnc3c2O)cc1 (centres undefined),·,·,75*,54*,·,56*
Cc1cccc(C(=O)NNC(=O)C23CC4CC(CC(C4)C2)C3)c1O,·,·,-21,37*,·,5
COc1ccc(NC(=O)c2cccnc2)c([N+](=O)[O-])c1,66*,60*,18,46*,21,30*
